Among the data in PubChem BioAssay are composite z-score and z-score values, retold here.

Activity calls are given as the source filed them.

Assay [1] in a line: small molecules captured by biotinylated probe aFSTL3 – biochemical, small-molecule microarray, fluorescence 635/667, stem cell growth factor project, primary screen (AID 1064).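 Further: measures binding of the biotinylated anti-FSTL3 antibody to printed compounds.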 The note with it: higher = more signal.
Assay [2] can be described thus: binders from COS7 lysate, DM2A8 probe, primary screen, torsin A project, cell lysate, small-molecule microarray, fluorescence 635/667 (AID 1065). The note with it: higher = more signal, COS7 lysate expressing mutant human TOR1A.
Assay [3] in a line: small molecules captured by biotinylated probe aFGF2 – biochemical, small-molecule microarray, fluorescence 635/667, stem cell growth factor project, primary screen (AID 1067).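 Further: measures binding of biotinylated aFGF2 protein to printed compounds on slides; z-score merges feature fluorescence and signal-to-noise across triplicate slides.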 The note with it: higher = more signal.
The nature of assay [4]: small molecules captured by biotinylated probe aFGF10 – biochemical, small-molecule microarray, fluorescence 635/667, stem cell growth factor project, primary screen (AID 1071).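 Further: score merges 667 nm spot intensity and signal to noise from triplicate slides.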 The note with it: higher = more signal.
Assay [5] deals with Neurogenic locus notch homolog protein 2 (Homo sapiens) (UniProt Q04721). The assay can be described thus: small molecules binding Notch2 protein – biochemical, small-molecule microarray, 635 nm fluorescence, stem cell growth factors, primary screen (AID 1073). The note with it: higher = more signal.
In assay [6] the target is Pro-neuregulin-1, membrane-bound isoform (Homo sapiens) (UniProt Q02297). The assay can be described thus: small molecules binding neuregulin-1 protein – biochemical, small-molecule microarray, fluorescence 635/667, psychiatric disease protein project, primary screen (AID 1075).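 Further: score combines 667 nm spot fluorescence with signal to noise.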 The note with it: NRG1 binding, 635 nm fluorescence, higher = more signal.
Sequence of Pro-neuregulin-1, membrane-bound isoform (Homo sapiens) (Q02297 whole entry, looked up, the tested form may be a part, canonical isoform): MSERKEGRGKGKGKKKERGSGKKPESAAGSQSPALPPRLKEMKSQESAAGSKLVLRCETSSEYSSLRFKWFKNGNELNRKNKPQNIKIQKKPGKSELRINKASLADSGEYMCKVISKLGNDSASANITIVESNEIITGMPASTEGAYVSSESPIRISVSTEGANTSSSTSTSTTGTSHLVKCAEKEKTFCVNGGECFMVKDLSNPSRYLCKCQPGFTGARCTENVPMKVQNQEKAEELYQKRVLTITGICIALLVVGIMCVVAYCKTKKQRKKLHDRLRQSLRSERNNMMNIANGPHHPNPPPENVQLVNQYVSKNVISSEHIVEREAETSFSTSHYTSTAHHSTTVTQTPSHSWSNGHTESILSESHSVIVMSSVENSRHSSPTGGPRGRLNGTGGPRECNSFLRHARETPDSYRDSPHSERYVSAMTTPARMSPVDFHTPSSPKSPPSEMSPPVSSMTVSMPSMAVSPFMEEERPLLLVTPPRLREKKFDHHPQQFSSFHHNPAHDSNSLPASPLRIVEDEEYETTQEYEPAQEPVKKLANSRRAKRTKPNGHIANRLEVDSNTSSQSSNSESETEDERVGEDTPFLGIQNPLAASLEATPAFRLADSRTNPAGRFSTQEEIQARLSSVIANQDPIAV
Assay [7] relates to Neuregulin-1 EGF-like domain. The assay can be described thus: small molecules binding NRG1 EGF domain – biochemical, small-molecule microarray, 635 nm fluorescence, primary screen (AID 1081).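 Further: binding of the protein to compounds printed on small-molecule microarray slides.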 The note with it: higher = more signal.
Assay [8] in a line: FRG1 expression reporter modulators in myotubes – cell-based, C2C12 myotubes, firefly/Renilla luciferase, luminescence, FRG1 inhibition for FSHD, primary screen (AID 1084). The note with it: FRG1 promoter luciferase, higher = more signal, called active from +8 up or from −8 down.
Assay [9] is described as follows: small molecules captured by biotinylated probe aFST – biochemical, small-molecule microarray, fluorescence 635/667, stem cell growth factor project, primary screen (AID 1086).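 Further: score merges 667 nm fluorescence with signal-to-noise of each printed compound spot.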 The note with it: higher = more signal.
Assay [10] can be described thus: binders of probe aHhip on microarray, primary screen, stem cell growth factor project, biochemical, small-molecule microarray, fluorescence 635/667 (AID 1087).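 Further: score merges spot fluorescence at 667nm with spot signal to noise ratio.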 The note with it: higher = more signal.
Assay [11] deals with PRMT1 (protein arginine N-methyltransferase 1). The assay can be described thus: small molecules binding arginine methyltransferase PRMT1 – biochemical, small-molecule microarray, 635 nm fluorescence, primary screen (AID 1088).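 Further: binding of Prmt1 protein to compounds spotted on small-molecule microarray slides.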 The note with it: higher = more signal.
Assay [12] in a line: growth effects on S. cerevisiae YJM789 – YJM789 clinical isolate, OD600, 24 h, basal, primary screen (AID 1089).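 Further: growth of clinical yeast isolate S. cerevisiae YJM 789 seeded 1000 cells per well; test concentration not given here.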 The note with it: higher = more signal, called active from +8 up or from −8 down.
Assay [13] in a line: S. pombe growth modifiers, basal conditions – strain 972, OD600, 24 h, no modulator, primary screen (AID 1090).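 Further: basal condition with compound alone and no growth modifier present; test concentration not given here.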 The note with it: S. pombe 972 growth, higher = more signal, called active from +8 up or from −8 down.
Assay [14] is described as follows: budding yeast growth modifiers under rapamycin – strain BY4716, OD600, 96 h, primary screen (AID 1091). Further: test concentration not given here. The note with it: S. cerevisiae BY4716 + rapamycin, higher = more signal, called active from +8 up or from −8 down.
The target of assay [15] is Torsin-1A-interacting protein 2 (Homo sapiens) (UniProt Q8NFQ8). Put plainly: small molecules binding lysate-expressed LULL1 – cell lysate, human LULL1 lysate, 635/667 nm fluorescence, primary screen (AID 1092).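 Further: probe is lysate of COS7 cells overexpressing human LULL1; score merges per-feature 667 nm fluorescence with signal-to-noise.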 The note with it: small-molecule microarray, hLULL1 lysate binding, 635 nm fluorescence; higher = more signal.
Sequence of Torsin-1A-interacting protein 2 (Homo sapiens) (Q8NFQ8 whole entry, looked up): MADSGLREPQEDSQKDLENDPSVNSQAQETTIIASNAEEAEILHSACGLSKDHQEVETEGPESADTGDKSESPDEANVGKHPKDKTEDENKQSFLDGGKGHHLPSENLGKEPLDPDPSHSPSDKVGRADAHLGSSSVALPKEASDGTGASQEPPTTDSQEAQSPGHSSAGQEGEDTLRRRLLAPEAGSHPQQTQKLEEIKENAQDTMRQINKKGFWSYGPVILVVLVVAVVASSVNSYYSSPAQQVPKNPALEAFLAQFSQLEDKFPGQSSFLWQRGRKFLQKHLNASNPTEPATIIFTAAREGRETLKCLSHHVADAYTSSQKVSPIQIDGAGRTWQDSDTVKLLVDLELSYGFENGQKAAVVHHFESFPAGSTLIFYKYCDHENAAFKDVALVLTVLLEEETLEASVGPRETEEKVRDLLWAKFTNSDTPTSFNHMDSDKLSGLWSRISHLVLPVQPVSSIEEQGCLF
Assay [16] in a line: optical density change of DRC41 E. coli – strain DRC41, OD650, 24 h, E. coli filamentation project, primary screen (AID 1093).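 Further: MC1000 strain lacking acrAB efflux and sulA so SOS filamentation is blocked; test concentration not given here.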 The note with it: E. coli DRC41 growth, higher = more signal, called active from +8 up or from −8 down.
A short description of assay [17]: probe aLefty2 binding to arrayed compounds – biochemical, biotinylated probe, 635/667 nm fluorescence, primary screen (AID 1094).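 Further: score merges spot fluorescence near 667 nm with spot signal-to-noise ratio.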 The note with it: small-molecule microarray, higher = more signal.
Assay [18] concerns Noggin (protein binding on small-molecule microarray). Put plainly: small molecules binding Noggin protein – biochemical, 635/667 nm fluorescence, primary screen (AID 1095).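 Further: score merges 667 nm feature fluorescence with signal to noise over triplicate slides.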 The note with it: 635 nm fluorescence, higher = more signal.
For assay [19], the target named is Neurogenic locus notch homolog protein 3 (Homo sapiens) (UniProt Q9UM47). Put plainly: small molecules binding NOTCH3 protein – biochemical, 635/667 nm fluorescence, primary screen (AID 1096). The note with it: small-molecule microarray, 635 nm fluorescence, higher = more signal.
Sequence of Neurogenic locus notch homolog protein 3 (Homo sapiens) (Q9UM47 whole entry, looked up): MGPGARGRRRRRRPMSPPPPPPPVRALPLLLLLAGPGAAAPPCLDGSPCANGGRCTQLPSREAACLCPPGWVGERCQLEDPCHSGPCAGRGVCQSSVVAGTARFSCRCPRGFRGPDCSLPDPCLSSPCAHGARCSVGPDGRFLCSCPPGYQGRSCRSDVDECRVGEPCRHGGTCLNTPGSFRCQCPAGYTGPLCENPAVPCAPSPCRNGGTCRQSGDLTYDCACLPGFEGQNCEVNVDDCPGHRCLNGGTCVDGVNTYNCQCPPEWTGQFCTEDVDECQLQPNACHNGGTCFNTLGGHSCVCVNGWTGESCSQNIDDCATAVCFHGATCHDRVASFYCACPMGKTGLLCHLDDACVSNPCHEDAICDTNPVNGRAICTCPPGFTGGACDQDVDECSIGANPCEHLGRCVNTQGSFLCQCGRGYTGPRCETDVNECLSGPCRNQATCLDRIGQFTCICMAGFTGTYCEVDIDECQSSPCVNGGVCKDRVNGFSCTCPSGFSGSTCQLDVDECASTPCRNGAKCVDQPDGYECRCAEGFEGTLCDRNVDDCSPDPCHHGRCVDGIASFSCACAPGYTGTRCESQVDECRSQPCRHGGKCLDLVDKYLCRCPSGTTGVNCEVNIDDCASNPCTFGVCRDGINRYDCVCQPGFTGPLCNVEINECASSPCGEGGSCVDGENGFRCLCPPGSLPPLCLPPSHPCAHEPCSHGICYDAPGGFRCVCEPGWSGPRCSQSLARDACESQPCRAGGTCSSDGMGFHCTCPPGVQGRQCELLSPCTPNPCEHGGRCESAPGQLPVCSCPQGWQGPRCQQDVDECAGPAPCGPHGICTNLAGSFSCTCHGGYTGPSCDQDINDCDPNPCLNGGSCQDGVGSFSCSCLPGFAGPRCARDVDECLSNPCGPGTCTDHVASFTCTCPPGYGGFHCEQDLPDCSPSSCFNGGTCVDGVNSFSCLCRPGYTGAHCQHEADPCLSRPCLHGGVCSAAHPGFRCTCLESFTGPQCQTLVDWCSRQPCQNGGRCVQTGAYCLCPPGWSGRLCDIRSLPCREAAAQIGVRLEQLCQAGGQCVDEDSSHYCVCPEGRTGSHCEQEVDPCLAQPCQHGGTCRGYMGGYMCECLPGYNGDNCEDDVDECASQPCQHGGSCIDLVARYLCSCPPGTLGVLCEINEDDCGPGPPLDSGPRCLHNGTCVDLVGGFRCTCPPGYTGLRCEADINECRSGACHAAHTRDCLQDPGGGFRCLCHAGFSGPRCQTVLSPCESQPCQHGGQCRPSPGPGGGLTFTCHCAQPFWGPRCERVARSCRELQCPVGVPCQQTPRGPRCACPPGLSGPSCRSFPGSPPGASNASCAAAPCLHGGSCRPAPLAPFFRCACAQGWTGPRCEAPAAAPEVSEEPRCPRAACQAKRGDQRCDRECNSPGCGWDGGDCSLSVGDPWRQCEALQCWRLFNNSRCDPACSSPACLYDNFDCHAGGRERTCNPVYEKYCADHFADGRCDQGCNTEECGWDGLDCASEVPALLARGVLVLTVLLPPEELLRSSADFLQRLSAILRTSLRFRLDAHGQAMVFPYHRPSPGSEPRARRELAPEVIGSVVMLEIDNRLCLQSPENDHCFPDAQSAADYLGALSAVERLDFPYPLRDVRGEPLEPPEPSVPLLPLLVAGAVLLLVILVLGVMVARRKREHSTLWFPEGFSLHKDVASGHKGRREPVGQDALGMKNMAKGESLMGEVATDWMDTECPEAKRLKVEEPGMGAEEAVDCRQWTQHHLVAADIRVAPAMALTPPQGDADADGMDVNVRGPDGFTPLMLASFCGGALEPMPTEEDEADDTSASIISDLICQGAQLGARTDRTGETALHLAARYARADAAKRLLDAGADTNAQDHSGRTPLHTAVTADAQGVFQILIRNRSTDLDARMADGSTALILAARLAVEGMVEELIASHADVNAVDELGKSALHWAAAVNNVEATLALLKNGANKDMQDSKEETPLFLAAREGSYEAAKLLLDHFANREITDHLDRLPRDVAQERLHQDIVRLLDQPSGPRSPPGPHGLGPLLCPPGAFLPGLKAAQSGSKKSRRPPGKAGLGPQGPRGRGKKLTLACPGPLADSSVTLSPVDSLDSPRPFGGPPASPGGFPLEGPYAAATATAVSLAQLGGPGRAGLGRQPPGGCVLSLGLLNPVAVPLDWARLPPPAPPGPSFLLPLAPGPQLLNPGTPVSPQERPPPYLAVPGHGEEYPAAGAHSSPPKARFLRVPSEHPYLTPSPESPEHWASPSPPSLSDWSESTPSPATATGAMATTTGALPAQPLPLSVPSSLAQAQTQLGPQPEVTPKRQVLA
Assay [20] is described as follows: probe aEGFR binding to arrayed compounds – biochemical, biotinylated probe, 635/667 nm fluorescence, primary screen (AID 1097).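 Further: probe is a biotinylated anti-EGFR antibody binding compounds printed on slides; score combines fluorescence near 667 nm and signal to noise of each spot.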 The note with it: small-molecule microarray, higher = more signal.

Take `CCCCCCc1nc(C2CC2)cc2c1[Si](C(C)C)(C(C)C)OC2`: the composite z-score in assay [1] was 0.355; in assay [2], -0.376; in assay [3], -0.14; in [4], -0.715; in assay [5], -1.13; in assay [6], -0.526. For the same compound, the composite z-score was -1.17 in assay [7]; -0.319 in [9]; -0.137 in assay [10]; -0.439 in assay [11]; -0.908 in [15]; -0.152 in [17]. Also, the composite z-score in [18] is -0.798; in assay [19], -0.861; in assay [20] it was -0.228. Further, the z-score in assay [8] was 1.19 (inactive); in assay [12] it was 0.01 (inactive); in [13], -0.183 (inactive); in [14], 0.0489 (inactive); in [16], -0.772 (inactive).
`C=C(C)[C@@H]1CC=C(C(O)C2C=CC3C(=O)N(c4ccccc4)C(=O)C3N2Nc2ccccc2F)CC1` (stereo not given in full): the composite z-score in [1] is 0.264; in assay [2], 0.0754; in assay [3], 0.195; in [4], 0.825; in assay [5] it was 1.63; in assay [6], 1.94. The composite z-score was determined as 1.22 in [7]; 1.84 in assay [9]; 0.18 in assay [10]; 1.57 in [11]; 3.64 in [15]; 0.0865 in [17]. In addition, the composite z-score in assay [18] was 0.443; in assay [19], 1.01; in assay [20], 0.11. Also, the z-score is -1.51 (inactive) in [8]; 1.59 (inactive) in assay [12]; 1.09 (inactive) in assay [13]; 3.06 (inactive) in assay [14]; -1.48 (inactive) in assay [16].
`[N-]=[N+]=NCc1ccccc1[C@H]1OC(c2ccc(OCCCO)cc2)=N[C@@]1(CCS(=O)(=O)c1ccccc1)C(=O)NCC(O)CO` (stereo not given in full): the composite z-score in assay [1] was 0.115; in assay [2], -0.191; in [3], 0.252; in [4] it was 0.564; in assay [5] it was 1.47; in [6], 1.25. Also, the composite z-score is 1.36 in [7]; 1.46 in [9]; 0.126 in assay [10]; 1.56 in [11]; 3.79 in [15]; 0.0761 in [17]. The composite z-score was 0.286 in assay [18], 1.06 in [19] and 0.178 in assay [20]. Moreover, the z-score was 0.515 (inactive) in assay [8]; 0.633 (inactive) in assay [12]; -0.107 (inactive) in assay [13]; 3.65 (inactive) in [14]; -0.28 (inactive) in assay [16].
As for `NC(=O)NCC#Cc1ccc2c(c1)[C@]1(C(=O)N2)[C@H](C(=O)NC[C@H](O)c2ccccc2)[C@H]2C(=O)O[C@H](c3ccccc3)[C@H](c3ccccc3)N2[C@@H]1c1ccc(OCCO)cc1`, the composite z-score is 0.565 in assay [1]; 0.699 in [2]; -0.031 in assay [3]; 0.852 in assay [4]; 0.103 in assay [5]; 0.897 in [6]. For the same compound, the composite z-score was 0.537 in [7]; 0.0377 in assay [9]; -0.131 in assay [10]; 0.889 in [11]; 1.21 in assay [15]; 0.156 in assay [17]. Further, the composite z-score in [18] is -0.0728; in assay [19], 0.0556; in [20], -0.0078. The z-score in [8] was 1.71 (inactive); in [12], 2.75 (inactive); in assay [13], 0.682 (inactive); in assay [14] it was 3.73 (inactive); in assay [16], 1.63 (inactive).
With `C#CCN([C@@H](Cc1ccc(O)cc1)C(=O)OC)[C@@H](/C=C/C1CC1)[C@H](O)Cc1ccccc1`, the composite z-score in assay [1] is 0.164; in assay [2] it was -0.112; in [3], -0.0732; in assay [4] it was -0.37; in assay [5] it was -0.791; in [6], -0.737. In addition, the composite z-score in assay [7] is 0.356; in assay [9] it was -0.09; in assay [10], -0.337; in [11] it was 0.0371; in assay [15], -0.0965; in assay [17], -0.241. Moreover, the figures for the composite z-score in assay [18], in [19] and in [20] were 0.0698, 0.337 and -0.13, respectively. Also, the z-score in [8] is -3.55 (inactive); in assay [12], -0.686 (inactive); in [13], -4.05 (inactive); in assay [14], 0.417 (inactive); in [16], -1.17 (inactive).
